This is an account of results in PubChem BioAssay (NCI).

Among the test systems are NCI-H23 lung; NCI-H226 lung; NCI-H322M lung; HOP-62 NSCLC; NCI-H460 lung; HOP-92 NSCLC; NCI-H522 lung; A549/ATCC NSCLC; 786-0 renal; COLO 205 colon; DU-145 prostate; K-562 leukemia; MALME-3M melanoma; MDA-MB-231 breast; SF-268 CNS; SF-295 CNS; SF-539 CNS; UACC-257 melanoma; M14 melanoma.
What all share (experiment): NCI-60 one-dose screen, 48 h (100 = growth as untreated, 0 = no growth, -100 = all killed)
Common to all, as to conditions: 10 µM unless noted

Structures are written as SMILES. The panel holds about 83,000 compounds, 20% with a hit somewhere; the sample as a whole holds those more often.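 Percent growth is the endpoint: 0 to 100 indicates growth inhibition (40 means 60% inhibition), 0 means no net growth, and negative values indicate cell death.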 Values without a mark were called inactive. The source made the active and inactive calls. The calls were made as follows: active = growth percent below 10; inactive = the rest.

`COc1ccc(-c2nc(SCCC(C)C)nc(N/N=C(/C)c3ccc(C)cc3)c2C#N)cc1`: the growth is 84.5% in the assay on NCI-H23 lung; 91.7% in the assay with NCI-H226 lung; 87.4% in the assay on NCI-H322M lung; 93.9% in the assay with HOP-62 NSCLC; 99.7% in the assay with NCI-H460 lung; 62.2% in the assay with HOP-92 NSCLC. The growth with NCI-H522 lung is 87.2%; in the assay with A549/ATCC NSCLC, 99.3%; in the assay on 786-0 renal, 102%; with COLO 205 colon, 109%; in the assay with DU-145 prostate, 104%; in the assay with K-562 leukemia, 94.6%. Further, the growth in the assay on MALME-3M melanoma is 103%; in the assay with MDA-MB-231 breast, 71%; in the assay with SF-268 CNS, 93.2%; in the assay on SF-295 CNS, 97.7%; in the assay with SF-539 CNS, 86.9%; in the assay with UACC-257 melanoma, 98%. Also, in the assay with M14 melanoma, the growth is 90.4%.
Consider `N/C(=N\N=C\c1cc2ccccc2[nH]1)N/N=C/c1cc2ccccc2[nH]1`, for which the growth was 96.3% in the assay with NCI-H23 lung; 93.7% in the assay on NCI-H226 lung; 100% in the assay on NCI-H322M lung; 95.7% with HOP-62 NSCLC; 95.7% in the assay with NCI-H460 lung; 76.6% in the assay with HOP-92 NSCLC. Further, the growth in the assay with NCI-H522 lung was 98%; in the assay on A549/ATCC NSCLC, 101%; with 786-0 renal, 98.7%; with COLO 205 colon, 102%; with DU-145 prostate it was 112%; in the assay on K-562 leukemia, 61.6%. Besides, the growth is 87.9% in the assay on MALME-3M melanoma; 99.9% in the assay with MDA-MB-231 breast; 103% in the assay with SF-268 CNS; 111% in the assay with SF-295 CNS; 104% with SF-539 CNS; 107% with UACC-257 melanoma. Moreover, in the assay with M14 melanoma, the growth is 99.4%.
`Cc1c2c(cc[n+]1Cc1ccccc1)c1ccc(OCc3ccccc3)cc1n2Cc1ccccc1`: the growth was -12.2% (active) in the assay with NCI-H23 lung; -12% (active) with NCI-H226 lung; -26.9% (active) in the assay on NCI-H322M lung; -70.9% (active) in the assay with HOP-62 NSCLC; -87.5% (active) in the assay on NCI-H460 lung; -67.9% (active) in the assay with HOP-92 NSCLC. Further, the growth with NCI-H522 lung was -47.1% (active); with A549/ATCC NSCLC it was 4.01% (active); in the assay on 786-0 renal, -87.4% (active); with COLO 205 colon, -82.3% (active); with DU-145 prostate it was -33.6% (active); with K-562 leukemia, -25% (active). In addition, the growth in the assay on MALME-3M melanoma was -73.6% (active); in the assay with MDA-MB-231 breast, -85.1% (active); in the assay on SF-268 CNS it was -90.4% (active); in the assay with SF-295 CNS, -69.2% (active); with SF-539 CNS, -5.52% (active); in the assay on UACC-257 melanoma, -0.651% (active). Moreover, the growth in the assay on M14 melanoma is -87.9% (active).
In the case of `O=C(N/N=C/c1ccc(O)c(O)c1)c1sc2ccccc2c1Cl`, the growth in the assay with NCI-H23 lung was 97%; in the assay on NCI-H226 lung, 68.8%; in the assay on NCI-H322M lung, 98.5%; with HOP-62 NSCLC it was 81.7%; in the assay with NCI-H460 lung, 46%; in the assay on HOP-92 NSCLC, 49.7%. Further, the growth in the assay with NCI-H522 lung was 95%; with A549/ATCC NSCLC it was 96.3%; in the assay on 786-0 renal it was 65.2%; in the assay with COLO 205 colon, 53.5%; with DU-145 prostate, 108%; with K-562 leukemia, 95.9%. Further, the growth is 96.8% in the assay on MALME-3M melanoma; 101% in the assay on MDA-MB-231 breast; 77.9% in the assay on SF-268 CNS; 114% with SF-295 CNS; 52.2% in the assay on SF-539 CNS; 111% in the assay with UACC-257 melanoma. The growth in the assay with M14 melanoma is 97.7%.
`C[C@]12C[C@H]1CC[C@]1(C)[C@@H]2CC[C@@]23C[C@H](CC[C@H]21)[C@@](O)(CO)C3`: the growth with NCI-H23 lung is 98.5%; in the assay on NCI-H226 lung, 96.8%; in the assay on NCI-H322M lung, 94.2%; in the assay with HOP-62 NSCLC, 109%; in the assay with NCI-H460 lung, 94.3%; in the assay on HOP-92 NSCLC it was 92.9%. The growth in the assay with NCI-H522 lung was 87%; in the assay with A549/ATCC NSCLC it was 99.6%; with 786-0 renal, -80.1% (active); in the assay with COLO 205 colon, 109%; in the assay with DU-145 prostate, 104%; with K-562 leukemia, 66.7%. For the same compound, the growth with MALME-3M melanoma is 98.7%; in the assay on MDA-MB-231 breast it was 93.1%; in the assay with SF-268 CNS, 103%; with SF-295 CNS, 113%; with SF-539 CNS, 93%; in the assay with UACC-257 melanoma, 100%. For the same compound, the growth with M14 melanoma was -47.9% (active).
On to `COc1cc(C2CC(c3cccc(Nc4ccncc4)c3)=NN2c2cc(Cl)cc(Cl)c2)cc(OC)c1OC` (configuration not stated), for which the growth in the assay with NCI-H23 lung was 77.8%; in the assay on NCI-H226 lung, 87%; in the assay with NCI-H322M lung, 64.2%; with HOP-62 NSCLC it was -29.2% (active); in the assay on NCI-H460 lung it was -68.4% (active); in the assay with HOP-92 NSCLC it was 37.4%. In addition, the growth is 0.35% (active) in the assay on NCI-H522 lung; 17.9% in the assay on A549/ATCC NSCLC; 101% in the assay on 786-0 renal; -58.7% (active) in the assay on COLO 205 colon; -18.1% (active) with DU-145 prostate; -1.05% (active) in the assay on K-562 leukemia. Moreover, the growth in the assay with MALME-3M melanoma was -77.9% (active); in the assay on MDA-MB-231 breast, 19.8%; in the assay on SF-268 CNS it was 42.4%; in the assay with SF-295 CNS, 1.81% (active); in the assay on SF-539 CNS, 70%; in the assay on UACC-257 melanoma, 1.77% (active). The growth in the assay on M14 melanoma was 96.2%.
With `Fc1ccc(C2CC(c3cccc(Nc4ccncc4)c3)=NN2c2ccccc2)cc1` (configuration not stated), the growth in the assay on NCI-H23 lung is 86.3%; in the assay with NCI-H226 lung, 95.5%; in the assay with NCI-H322M lung, 70.6%; with HOP-62 NSCLC, 49.5%; in the assay with NCI-H460 lung, -41.9% (active); in the assay with HOP-92 NSCLC it was 37.1%. Besides, the growth was 75.8% in the assay on NCI-H522 lung; 43.1% in the assay with A549/ATCC NSCLC; 81.7% in the assay on 786-0 renal; -64.8% (active) in the assay with COLO 205 colon; 44.1% in the assay with DU-145 prostate; 0.671% (active) with K-562 leukemia. In addition, the growth with MALME-3M melanoma was -5.72% (active); with MDA-MB-231 breast, 64.3%; in the assay with SF-268 CNS, 73.1%; with SF-295 CNS it was 73.4%; with SF-539 CNS it was 69.7%; with UACC-257 melanoma, 37.8%. In addition, the growth with M14 melanoma is 98.8%.
As to `COc1cc(/C=C/C(=O)c2ccc(Nc3ncnc4ccccc34)cc2)cc(OC)c1`, the growth in the assay with NCI-H23 lung is 72%; in the assay on NCI-H226 lung, 80.2%; in the assay on NCI-H322M lung it was 76%; with HOP-62 NSCLC, 139%; with NCI-H460 lung, 81.4%; with HOP-92 NSCLC it was 87.3%. Also, the growth was 71.4% in the assay with NCI-H522 lung; 41.2% with A549/ATCC NSCLC; 52.1% in the assay on 786-0 renal; 151% in the assay with COLO 205 colon; 71.7% in the assay with DU-145 prostate; 4.61% (active) in the assay with K-562 leukemia. Further, the growth was 106% in the assay with MALME-3M melanoma; 82.9% with MDA-MB-231 breast; 38.1% in the assay with SF-268 CNS; 60.8% in the assay on SF-295 CNS; 71.6% with SF-539 CNS; 93.5% with UACC-257 melanoma. In addition, the growth in the assay on M14 melanoma is 24.7%.
